Measurements taken from PubChem BioAssay (Tox21).
Records with an inconclusive call do not appear. The source made the active and inactive calls. Unless noted, the call rests on the fitted dose curve; in most records, active means well fitted curve in the direction sought with a large enough effect in the repeat runs; inconclusive means weak or mixed curves; inactive means no such curve, though single readings can be large; an effect the other way counts as inactive or inconclusive. Where a SMILES comes first, the peptide text is derived from it.

Assays:
[1] = qHTS assay to identify aromatase inhibitors - cell viability counter screen (AID 743084);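 further: cells stimulated with testosterone during compound exposure; nearly all actives have a fitted effect of over 55% in size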
[2] = qHTS assay to identify small molecule that activate the aryl hydrocarbon receptor (AhR) signaling pathway - cell viability counter screen (AID 743086);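 further: HepG2 liver cells carrying the AhR DRE luciferase reporter; series mostly up to about 70 µM; nearly all actives have a fitted effect of over 45% in size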
Procedure, shortened: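 HepG2-AhR-luc (HG2L7.5c1) cells, 4000/well, were preincubated 5 h at 37C, exposed to compound in qHTS format for 24 hr at 37C, then given CellTiter-Fluor for 30 min; viability was read as fluorescence in the reporter wells.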

[3] = qHTS assay to identify small molecule antagonists of the peroxisome proliferator-activated receptor gamma (PPARg) signaling pathway - cell viability counter screen (AID 743194); further: nearly all actives have a fitted effect of over 55% in size
Procedure, shortened: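 PPARg-UAS-bla HEK293H cells were plated, rested 5 h at 37 C, then treated with compounds plus rosiglitazone (50 nM final) for 17 h at 37 C; viability was then read by CellTiter-Glo luminescence after 30 min at room temperature.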

[4] = qHTS assay for small molecule agonists of the antioxidant response element (ARE) signaling pathway (AID 743202; active means well fitted activation curve with a large enough effect in the signal ratio in the repeat runs, not every such curve was filed as active; the % refers to the signal ratio)
Procedure, shortened: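 Read-out: LiveBLAzer B/G FRET substrate fluorescence after 2 h at room temperature, following 16 h compound treatment at 37 C of HepG2 cells carrying an ARE-driven beta-lactamase reporter.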

[5] = qHTS assay for small molecule agonists of the antioxidant response element (ARE) signaling pathway - cell viability counter screen (AID 743203; calls by dose curve; further: nearly all actives have a fitted effect of over 55% in size)
Procedure, shortened: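 Cells (ARE-bla HepG2, 2,000/well) receive DMSO-dissolved compounds after a 5 hrs rest. Plates incubate 16 hrs at 37C/5% CO2. CellTiter-Glo luminescence is then recorded after 30 min at room temperature.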

[6] = qHTS assay for small molecule activators of the heat shock response signaling pathway - cell viability counter screen (AID 743209); further: nearly all actives have a fitted effect of over 50% in size
Procedure, shortened: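 Quantitative HTS format, Tox21 10K library. HeLa cells carrying an HSE-driven beta-lactamase reporter were treated 5 h at 37 C, then assessed for viability by CellTiter-Glo luminescence.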

[7] = qHTS assay to identify small molecule agonists of the peroxisome proliferator-activated receptor delta (PPARd) signaling pathway - cell viability counter screen (AID 743211); further: nearly all actives have a fitted effect of over 55% in size
Procedure, shortened: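 Viability was measured as CellTiter-Glo luminescence (30 min, room temperature) in the same wells as the beta-lactamase readout. GeneBLAzer PPARd UAS-bla HEK293H cells received compound after 5 h plating and were incubated 17 h at 37 C.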

[8] = biological target: Peroxisome proliferator-activated receptor delta (Homo sapiens) (UniProt Q03181); assay: qHTS assay to identify small molecule agonists of the peroxisome proliferator-activated receptor delta (PPARd) signaling pathway (AID 743212; calls by dose curve)
Sequence of Peroxisome proliferator-activated receptor delta (Homo sapiens) (Q03181 whole entry, looked up): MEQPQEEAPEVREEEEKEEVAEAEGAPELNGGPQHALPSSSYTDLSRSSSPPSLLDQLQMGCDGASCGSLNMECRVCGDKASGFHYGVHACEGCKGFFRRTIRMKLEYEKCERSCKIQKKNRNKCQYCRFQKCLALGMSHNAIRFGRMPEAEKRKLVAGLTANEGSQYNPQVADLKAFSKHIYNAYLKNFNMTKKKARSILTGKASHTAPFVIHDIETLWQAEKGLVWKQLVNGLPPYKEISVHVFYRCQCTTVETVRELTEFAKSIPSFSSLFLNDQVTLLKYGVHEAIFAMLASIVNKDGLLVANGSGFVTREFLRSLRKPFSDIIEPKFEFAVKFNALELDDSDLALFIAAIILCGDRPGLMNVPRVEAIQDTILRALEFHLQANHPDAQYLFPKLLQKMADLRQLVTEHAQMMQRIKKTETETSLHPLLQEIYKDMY
Procedure, shortened: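 GeneBLAzer PPARd UAS-bla HEK293H cells (beta-lactamase reporter under UAS control), plated and rested 5 h at 37 C, then exposed to compounds in DMSO at 37 C; LiveBLAzer B/G FRET substrate added, 2 h room temperature, fluorescence read.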

[9] = biological target: Bile acid receptor (Homo sapiens) (UniProt Q96RI1); assay: qHTS assay to identify small molecule antagonists of the farnesoid-X-receptor (FXR) signaling pathway (AID 743217; active means well fitted inhibition curve with a large enough effect in the signal ratio in the repeat runs, not every such curve was filed as active; the % refers to the signal ratio)
Sequence of Bile acid receptor (Homo sapiens) (Q96RI1 whole entry, looked up): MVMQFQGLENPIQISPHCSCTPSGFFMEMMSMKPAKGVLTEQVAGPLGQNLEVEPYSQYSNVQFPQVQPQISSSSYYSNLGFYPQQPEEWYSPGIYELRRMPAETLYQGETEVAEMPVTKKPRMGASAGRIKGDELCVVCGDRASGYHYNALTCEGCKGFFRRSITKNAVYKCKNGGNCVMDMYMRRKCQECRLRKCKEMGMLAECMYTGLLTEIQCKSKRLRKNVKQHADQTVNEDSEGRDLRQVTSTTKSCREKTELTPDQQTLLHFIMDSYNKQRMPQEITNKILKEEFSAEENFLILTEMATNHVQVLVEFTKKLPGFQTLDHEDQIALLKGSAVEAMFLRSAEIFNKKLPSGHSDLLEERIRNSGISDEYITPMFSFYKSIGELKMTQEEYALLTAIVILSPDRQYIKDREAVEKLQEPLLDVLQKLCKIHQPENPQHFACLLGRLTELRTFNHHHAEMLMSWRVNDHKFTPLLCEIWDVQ
Procedure, shortened: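 Beta-lactamase reporter under UAS control in HEK 293T cells; compound exposure 16 h at 37 °C in the presence of chenodeoxycholic acid (50 uM final); signal from B/G FRET substrate after 2 h at room temperature.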

[10] = qHTS assay to identify small molecule agonists of the farnesoid-X-receptor (FXR) signaling pathway - cell viability counter screen (AID 743218); further: nearly all actives have a fitted effect of over 45% in size
Procedure, shortened: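 In GeneBLAzer FXR-UAS-bla HEK 293T cells, compounds act for 16 h at 37 C. Cell viability is then scored in the reporter wells by CellTiter-Glo, 30 min at RT, luminescence.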

[11] = biological target: Bile acid receptor (Homo sapiens) (UniProt Q96RI1); assay: qHTS assay to identify small molecule agonists of the farnesoid-X-receptor (FXR) signaling pathway (AID 743220; active means well fitted activation curve with a large enough effect in the signal ratio in the repeat runs, not every such curve was filed as active; the % refers to the signal ratio)
Procedure, shortened: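 Beta-lactamase reporter under UAS control in GeneBLAzer FXR HEK 293T cells (5000/well) measured with LiveBLAzer FRET substrate after 2 h at room temperature. Compound exposure lasted 16 h at 37C.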

[12] = qHTS assay to identify small molecule antagonists of the farnesoid-X-receptor (FXR) signaling pathway - cell viability counter screen (AID 743221; active means well fitted cell-killing curve with a large enough effect in the repeat runs, not every such curve was filed as active; further: nearly all actives have a fitted effect of over 50% in size)
Procedure, shortened: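 Cytotoxicity counter screen run in the FXR-bla reporter wells: HEK 293T cells exposed to compound with 50 uM (final) chenodeoxycholic acid for 16 h, 37 C, then viability measured by CellTiter-Glo luminescence after 30 min, room temperature.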

[13] = biological target: Vitamin D3 receptor (Homo sapiens) (UniProt P11473); assay: qHTS assay to identify small molecule agonists of the vitamin D receptor (VDR) signaling pathway (AID 743222; calls by dose curve)
Sequence of Vitamin D3 receptor (Homo sapiens) (P11473 whole entry, looked up): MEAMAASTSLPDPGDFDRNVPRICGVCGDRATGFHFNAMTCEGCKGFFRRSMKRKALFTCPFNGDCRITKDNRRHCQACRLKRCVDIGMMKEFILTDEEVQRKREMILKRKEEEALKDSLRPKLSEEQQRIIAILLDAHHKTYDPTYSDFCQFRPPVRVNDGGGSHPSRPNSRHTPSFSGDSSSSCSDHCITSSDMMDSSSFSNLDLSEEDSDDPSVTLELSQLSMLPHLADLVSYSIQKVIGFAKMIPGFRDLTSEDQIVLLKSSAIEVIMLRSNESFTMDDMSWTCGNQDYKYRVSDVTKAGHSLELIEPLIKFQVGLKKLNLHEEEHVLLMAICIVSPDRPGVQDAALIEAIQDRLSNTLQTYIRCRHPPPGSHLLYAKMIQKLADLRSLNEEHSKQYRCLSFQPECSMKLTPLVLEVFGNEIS
Procedure, shortened: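 Agonist activity measured in VDR-bla reporter cells. Exposure 16 h, 37C, 5% CO2; detection by B/G FRET substrate, 2 h RT.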

[14] = biological target: Peroxisome proliferator-activated receptor gamma (Homo sapiens) (UniProt P37231); assay: qHTS assay to identify small molecule agonists of the peroxisome proliferator-activated receptor gamma (PPARg) signaling pathway (AID 743094; active means well fitted activation curve with a large enough effect in the signal ratio in the repeat runs, not every such curve was filed as active; the % refers to the signal ratio)
Sequence of Peroxisome proliferator-activated receptor gamma (Homo sapiens) (P37231 whole entry, looked up): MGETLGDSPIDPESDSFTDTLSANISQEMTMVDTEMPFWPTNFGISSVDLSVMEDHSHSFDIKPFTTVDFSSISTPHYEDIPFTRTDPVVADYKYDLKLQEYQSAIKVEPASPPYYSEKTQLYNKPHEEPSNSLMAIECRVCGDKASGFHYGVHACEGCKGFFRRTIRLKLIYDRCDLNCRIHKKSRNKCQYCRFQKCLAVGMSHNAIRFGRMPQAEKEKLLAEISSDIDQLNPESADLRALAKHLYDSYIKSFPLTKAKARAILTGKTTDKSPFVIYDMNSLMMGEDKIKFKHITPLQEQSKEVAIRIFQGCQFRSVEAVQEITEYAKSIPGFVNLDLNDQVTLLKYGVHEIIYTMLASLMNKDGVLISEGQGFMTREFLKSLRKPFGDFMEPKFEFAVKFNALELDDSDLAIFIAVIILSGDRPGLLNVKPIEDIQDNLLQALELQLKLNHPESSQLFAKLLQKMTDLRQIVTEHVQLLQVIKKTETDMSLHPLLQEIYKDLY
Procedure, shortened: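 Stably transfected HEK293H cells (GeneBLAzer PPARg UAS-bla) were incubated with test substances for 17 h at 37C after a 5 h pre-incubation; beta-lactamase activity was then detected by FRET substrate fluorescence.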

[15] = qHTS assay for small molecule activators of the heat shock response signaling pathway (AID 743210; active means well fitted activation curve with a large enough effect in the signal ratio in the repeat runs, with a control signal flat, not every such curve was filed as active; the % refers to the signal ratio; further: series mostly up to about 63 µM)
Procedure, shortened: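 HSE-bla HeLa cells (beta-lactamase reporter under heat shock response elements) were exposed to compounds for 5 h at 37 C, then loaded with LiveBLAzer B/G FRET substrate for 2.5 h at room temperature before fluorescence reading.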

[16] = qHTS assay to identify small molecule antagonists of the peroxisome proliferator-activated receptor delta (PPARd) signaling pathway - cell viability counter screen (AID 743213); further: nearly all actives have a fitted effect of over 50% in size
Procedure, shortened: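 Agonist-stimulated (L165041, 300 nM final) HEK293H PPARd UAS-bla cells are exposed to compounds for 17 h at 37 C, and ATP-based luminescence (CellTiter-Glo) from the same wells reports cytotoxicity.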

[17] = biological target: Peroxisome proliferator-activated receptor delta (Homo sapiens) (UniProt Q03181); assay: qHTS assay to identify small molecule antagonists of the peroxisome proliferator-activated receptor delta (PPARd) signaling pathway (AID 743215; active means well fitted inhibition curve with a large enough effect in the signal ratio in the repeat runs, not every such curve was filed as active; the % refers to the signal ratio; further: series mostly up to about 62 µM)
Procedure, shortened: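 Antagonist-mode beta-lactamase reporter screen: HEK293H cells with UAS-bla under PPARd control, stimulated by 300 nM L165041 (final) alongside test compound for 17 h at 37 C, then FRET fluorescence after 2 h substrate incubation.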

[18] = biological target: Vitamin D3 receptor (Homo sapiens) (UniProt P11473); assay: qHTS assay to identify small molecule antagonists of the vitamin D receptor (VDR) signaling pathway (AID 743223; active means well fitted inhibition curve with a large enough effect in the signal ratio in the repeat runs, not every such curve was filed as active; the % refers to the signal ratio)
Procedure, shortened: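 Antagonist mode: compound added to VDR-bla cells alongside agonist 1alpha,25-dihydroxyvitamin D3 (3 nM final), incubation 16 h at 37C. Read-out is LiveBLAzer FRET fluorescence, 2 h at room temperature.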

[19] = biological target: Peroxisome proliferator-activated receptor gamma (Homo sapiens) (UniProt P37231); assay: qHTS assay to identify small molecule antagonists of the peroxisome proliferator-activated receptor gamma (PPARg) signaling pathway (AID 743191; calls by dose curve; further: series mostly up to about 63 µM; nearly all actives have a fitted effect of over 30% in size)
Procedure, shortened: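 GeneBLAzer PPARg UAS-bla HEK293H cells carrying a UAS-driven beta-lactamase reporter were plated at 3000 cells/well, preincubated 5 h at 37C, then given compound for 17 h at 37C; LiveBLAzer B/G FRET substrate was read after 1 h at room temperature.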

[20] = biological target: Aryl hydrocarbon receptor (Homo sapiens) (UniProt P35869); assay: qHTS assay to identify small molecule that activate the aryl hydrocarbon receptor (AhR) signaling pathway (AID 743085);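 further: HG2L7.5c1 human HepG2 liver cells with stably integrated DRE-driven firefly reporter; series mostly up to about 70 µM; nearly all actives have a fitted effect of over 15% in size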
Sequence of Aryl hydrocarbon receptor (Homo sapiens) (P35869 whole entry, looked up): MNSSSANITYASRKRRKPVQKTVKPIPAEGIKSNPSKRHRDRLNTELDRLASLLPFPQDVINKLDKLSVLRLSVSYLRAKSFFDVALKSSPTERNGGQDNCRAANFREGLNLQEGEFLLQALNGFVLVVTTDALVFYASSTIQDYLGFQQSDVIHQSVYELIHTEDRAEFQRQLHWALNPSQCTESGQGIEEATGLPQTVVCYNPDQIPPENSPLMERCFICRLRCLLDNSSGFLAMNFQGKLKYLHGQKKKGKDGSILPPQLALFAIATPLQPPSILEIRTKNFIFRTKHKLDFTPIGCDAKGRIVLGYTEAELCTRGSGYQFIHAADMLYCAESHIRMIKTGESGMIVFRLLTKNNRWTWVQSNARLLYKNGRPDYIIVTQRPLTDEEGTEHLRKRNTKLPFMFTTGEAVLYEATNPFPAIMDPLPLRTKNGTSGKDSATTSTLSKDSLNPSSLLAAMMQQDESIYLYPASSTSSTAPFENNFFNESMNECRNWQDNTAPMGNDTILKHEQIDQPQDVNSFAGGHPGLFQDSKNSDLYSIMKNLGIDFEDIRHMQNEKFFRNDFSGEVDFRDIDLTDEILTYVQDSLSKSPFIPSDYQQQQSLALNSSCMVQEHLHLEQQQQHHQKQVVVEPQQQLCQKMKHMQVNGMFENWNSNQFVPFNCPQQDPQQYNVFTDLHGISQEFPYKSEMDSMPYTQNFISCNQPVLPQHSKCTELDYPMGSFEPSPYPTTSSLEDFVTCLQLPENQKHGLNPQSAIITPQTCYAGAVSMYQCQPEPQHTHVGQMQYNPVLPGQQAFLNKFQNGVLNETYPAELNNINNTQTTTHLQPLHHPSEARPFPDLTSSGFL
Procedure, shortened: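 Luminescence (ONE-Glo) from a dioxin-responsive-element luciferase reporter in HG2L7.5c1 HepG2 cells after 24 hr compound exposure at 37C; viability measured by CellTiter-Fluor fluorescence beforehand.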

Measured: Potency

CN(C)CCCCl
inactive: [1] | [2] | [3] | [4] | [5] | [6] | [7] | [8] | [9] | [10] | [11] | [12] | [13]

CCC(=O)c1c(O)cc(O)cc1O
inactive: [1] | [2] | [14] | [3] | [5] | [6] | [15] | [7] | [16] | [9] | [11]

C=C(C)[C@@H]1CC=C(C)CC1
inactive: [1] | [2] | [5] | [6] | [15] | [7] | [16] | [10] | [12]

Fc1ccccc1
inactive: [1] | [2] | [3] | [5] | [6] | [15] | [7] | [8] | [10] | [12] | [13]

OC1(c2ccc(Cl)cc2)CCNCC1
inactive: [3] | [4] | [5] | [6] | [7] | [8] | [16] | [17] | [9] | [10] | [11] | [12] | [13] | [18]

CCN(CC)CCN
inactive: [19] | [3] | [4] | [5] | [6] | [15] | [7] | [16] | [9] | [10] | [11] | [12] | [13] | [18]

CC(=O)N[C@@H](CO)C(=O)N[C@@H](CC(=O)O)C(=O)N[C@@H](CCCCN)C(=O)N1CCC[C@H]1C(=O)O (Ac-SDKP-OH)
inactive: [3] | [4] | [5] | [6] | [15] | [7] | [8] | [16] | [17] | [9] | [10] | [11] | [12] | [13] | [18]

CC(=O)C1C(=O)C=C(C)OC1=O (stereo unspecified)
inactive: [1] | [2] | [14] | [3] | [5] | [6] | [15] | [7] | [8] | [16] | [9] | [11] | [12] | [13] | [18]

COc1cc(/C=C/C(N)=O)cc(OC)c1OC
inactive: [3] | [4] | [5] | [6] | [15] | [7] | [8] | [16] | [17] | [9] | [10] | [11] | [12] | [13] | [18]

CC(C)NC(=O)c1ccc(C=O)cc1
inactive: [3] | [5] | [6] | [15] | [7] | [8] | [16] | [17] | [10] | [12] | [13] | [18]

COc1cc(OC)nc(O[C@H](C(=O)O)C(OC)(c2ccccc2)c2ccccc2)n1
inactive: [3] | [4] | [6] | [7] | [16] | [10] | [12] | [13] | [18]

CC(Oc1cc(Cl)ccc1Cl)C(=O)O (stereo unspecified)
inactive: [20] | [2] | [14] | [19] | [3] | [6] | [15] | [7] | [16] | [17] | [12]

O=C(CCCl)NCCc1ccccc1
inactive: [3] | [4] | [5] | [6] | [7] | [8] | [16] | [17] | [9] | [10] | [11] | [12] | [13] | [18]

CCN1CCCC1CN (stereo unspecified)
inactive: [19] | [3] | [5] | [6] | [7] | [8] | [16] | [17] | [12] | [13] | [18]

COCCc1ccccn1
inactive: [19] | [3] | [4] | [5] | [15] | [7] | [8] | [16] | [17] | [10] | [12]

CCC(C(=O)OCCN1CCOC(c2ccccc2)C1C)c1ccccc1 (stereo unspecified)
inactive: [3] | [4] | [5] | [6] | [7] | [8] | [16] | [10] | [13]

CC(C)CO
inactive: [20] | [2] | [3] | [4] | [6] | [15] | [7] | [16] | [12] | [13]

CCOc1ccccc1OCC1CNCCO1 (stereo unspecified)
inactive: [19] | [3] | [4] | [6] | [15] | [7] | [8] | [16] | [10] | [12] | [13] | [18]
